What all share (assay): NCI-60 one-dose screen, 48 h (100 = growth as untreated, 0 = no growth, -100 = all killed)
Common to all, as to conditions: 10 µM unless noted

Test [1] concerns NCI-H23 lung.
The subject of test [2] is NCI-H226 lung.
For test [3], the system named is NCI-H322M lung.
Test [4] has as its system HOP-62 NSCLC.
The test system of test [5] is NCI-H460 lung.
Test [6] relates to HOP-92 NSCLC.
Test [7] concerns NCI-H522 lung.
The test system of test [8] is A549/ATCC NSCLC.
Test [9] relates to 786-0 renal.
Test [10] relates to COLO 205 colon.
Test [11] concerns DU-145 prostate.
Test [12] concerns K-562 leukemia.
Test [13] has as its system MALME-3M melanoma.
Test [14] has as its system MDA-MB-231 breast.
In test [15] the test system is RXF 393 renal.
For test [16], the system named is SF-268 CNS.
In test [17] the test system is SF-295 CNS.
Test [18] deals with SF-539 CNS.
Test [19] deals with UACC-257 melanoma.
Test [20] concerns M14 melanoma.

Here are results for 7 compounds from PubChem BioAssay (NCI).

SMILES strings stand for the structures. Compounds without any hit were thinned out: in the full panel of roughly 83,000, 20% have a hit.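 Method: cells in 96-well plates; compound added at one concentration; 48 h incubation; percent growth measured; values under 10 scored active.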 Values without a mark were called inactive. The source made the active and inactive calls.

Consider `C=CCn1c(SCC(=O)Nc2ccc(C(=O)/C=C/c3ccc(OC)cc3)cc2)nnc1-c1ccccc1`, for which the growth in [1] was 94.2%; in [2], 90.3%; in test [3], 89%; in [4], 91.6%; in [5] it was 103%; in test [6], 86%. Moreover, the growth is 80.7% in [7]; 83% in [8]; 73.3% in test [9]; 101% in test [10]; 93.8% in [11]; 91.5% in [12]. Moreover, the growth is 88.2% in [13]; 76.2% in test [14]; 115% in test [15]; 80.9% in test [16]; 90.4% in [17]; 98.2% in test [18]. Also, the growth in [19] was 104%; in test [20], 81.5%.
Consider `O=C(/C=C/c1ccccc1)Nc1ncc(Cc2ccccc2)s1`, for which the growth is 24.8% in test [1]; 60.3% in test [2]; 31.4% in test [3]; 13.7% in test [4]; 2.22% (active) in test [5]; 85.7% in [6]. Moreover, the growth was -4.58% (active) in [7]; 22.1% in [8]; 24.5% in test [9]; 8.42% (active) in test [10]; 16% in test [11]; 10.5% in test [12]. The growth was 44.3% in test [13]; 33.4% in test [14]; 10.9% in test [15]; 39.4% in test [16]; -10.7% (active) in [17]; -22.2% (active) in [18]. The growth was 48.3% in [19] and 5.78% (active) in [20].
In the case of `CCOC(=O)c1c(C)nc2c(c1N)CC(=O)N2Cc1cc(OC)c(OC)c(OC)c1`, the growth was 39.7% in test [1]; 70.5% in test [2]; 81.3% in [3]; 32.5% in test [4]; 17.6% in test [5]; 62.6% in test [6]. Further, the growth was 33.2% in [7]; 40.7% in [8]; 66.2% in test [9]; 20.4% in test [10]; 80.6% in [11]; 14.6% in [12]. Besides, the growth in test [13] is 45%; in [14], 55.3%; in test [15] it was 73.2%; in test [16], 69.5%; in test [17], 39.5%; in test [18], 66.2%. The results for the growth in [19] and in test [20] were 53% and 28.1%, respectively.
As for `CC(C)CCSc1nc(Nc2ccccc2)c(C#N)c(-c2ccccc2)n1`, the growth in [1] is 50.1%; in test [2] it was 90.3%; in [3], 34.3%; in [4], 19.7%; in test [5] it was 14.6%; in [6], 21.8%. For the same compound, the growth in [7] is 69.8%; in test [8], 14.8%; in [9], 8.79% (active); in test [10], 46%; in test [11], 61.9%; in test [12], 48.6%. In addition, the growth in test [13] was 37.4%; in test [14] it was 8.82% (active); in test [15] it was 23.1%; in test [16], 60%; in [17] it was 32%; in [18], 18.4%. Further, the growth was 88.2% in test [19] and 71.4% in test [20].
With `CCn1cc(C(=O)N/N=C/c2ccc(Br)cc2)c(=O)c2cc(F)c(N3CCNC(C)C3)c(F)c21` (stereo not given), the growth in [1] was 91%; in test [2], 97.3%; in test [3] it was 85.8%; in test [4], 88.8%; in [5], -50.8% (active); in [6], 61.2%. Moreover, the growth was 78.5% in test [7]; 45.3% in [8]; 63.9% in test [9]; 32.1% in test [10]; 31.4% in test [11]; -12.6% (active) in [12]. For the same compound, the growth in [13] was 58.7%; in test [14], 54.8%; in test [15], 61.3%; in [16], 62.6%; in test [17], 74.5%; in test [18], 71.4%. Further, the growth in test [19] was 104%; in [20] it was 42.7%.
Turning to `COc1ccc2c(O)c(/C=C3\N=Nc4ccccc43)oc2c1C[C@H]1CCNC[C@H]1F`, the growth in test [1] was 46.8%; in [2], 60.6%; in test [3], 73.4%; in [4] it was 53.6%; in test [5] it was 29.8%; in test [6], 38.6%. For the same compound, the growth in [7] was 46.7%; in [8], 34.4%; in test [9], 57.8%; in test [10], 0.564% (active); in test [11], 51.1%; in test [12], 37.4%. Moreover, the growth in [13] is 42.3%; in [14], 47.8%; in [15], 59.9%; in test [16] it was 77.2%; in test [17], 66.9%; in test [18], 57.4%. Also, the growth in test [19] was 52.2%; in test [20] it was 28.7%.
In the case of `O=C(CN1C(=O)NC2NC(=O)NC21)N/N=C/c1ccc(Cl)cc1Cl` (stereo not given), the growth in [1] is 102%; in [2], 95.6%; in [3], 104%; in test [4] it was 114%; in test [5], 105%; in [6] it was 125%. For the same compound, the growth in [7] was 93.3%; in [8], 110%; in test [9], 96.6%; in [10], 125%; in test [11] it was 113%; in test [12], 105%. Further, the growth in test [13] is 106%; in [14], 109%; in test [15], 117%; in [16], 99.6%; in test [17], 101%; in test [18], 93.3%. The values for the growth in test [19] and in test [20] were 114% and 104%, respectively.
